In PubChem BioAssay (Tox21):
Results filed as inconclusive are left out. Activity calls are given as the source filed them. Unless noted, the call rests on the fitted dose curve; in most records, active means well fitted curve in the direction sought with a large enough effect in the repeat runs; inconclusive means weak or mixed curves; inactive means no such curve, though single readings can be large; an effect the other way counts as inactive or inconclusive.

Tests used:
[1] = qHTS assay to identify small molecule agonists of the hypoxia (HIF-1) signaling pathway - cell viability counter screen (AID 1224844; calls by dose curve; further: nearly all actives have a fitted effect of over 50% in size)
In short: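 In this counter screen, HRE-bla ME-180 cell viability after 17 hrs of compound exposure at 37C was read by CellTiter-Glo luminescence, multiplexed with the beta-lactamase reporter measurement.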

[2] = qHTS assay to identify small molecule agonists of H2AX (AID 1224845; active means well fitted activation curve with a large enough effect in the signal ratio in the repeat runs, not every such curve was filed as active; the % refers to the signal ratio)
In short: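 Phospho-H2AX Ser139 measured by HTRF (ex 320 nm; em 665 and 620 nm) after 24 hr antibody incubation. Compounds, 15 concentrations, 0.76% DMSO, were applied to CHO-K1 cells for 3hr at 37C before lysis.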

[3] = qHTS assay to identify small molecule agonists of the hypoxia (HIF-1) signaling pathway (AID 1224846; active means well fitted activation curve with a large enough effect in the signal ratio in the repeat runs, not every such curve was filed as active; the % refers to the signal ratio)
In short: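 ME-180 HRE-bla reporter cells; compounds in DMSO, 17 h at 37C; read-out beta-lactamase via CCF4-AM FRET.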

[4] = qHTS assay to identify small molecule agonists of H2AX - cell viability counter screen (AID 1224847; calls by dose curve; further: top concentration of the series differs between compounds; nearly all actives have a fitted effect of over 30% in size)
In short: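 Quantitative HTS viability measurement: CHO-K1 wild-type cells in serum (10% FBS) medium, short 3 hr drug exposure at 37C with 0.76% DMSO, CellTiter-Glo luminescent detection.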

[5] = qHTS RealTime-Glo MT Cell Viability Assay in HepG2 cells - 24 hour (AID 1224867); further: nearly all actives have a fitted effect of over 50% in size
In short: (§1)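 qHTS, HepG2, 600 cells/well, RealTime-Glo (NanoLuc + prosubstrate) added with cells; 5 h preincubation; DMSO compound addition; 37 C; luminescence at 0/8/16/24/32/40 h.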

[6] = qHTS RealTime-Glo MT Cell Viability Assay in HEK293 cells - 32 hour (AID 1224868); further: nearly all actives have a fitted effect of over 50% in size; further: potency means the concentration at half of the fitted maximal effect
In short: (§2)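 Assay medium contained NanoLuc luciferase plus cell-permeant prosubstrate, added with HEK293 cells at 600 cells/well. After 5 h at 37 C/5% CO2 compounds were added; plates stayed at 37 C for 40 h with serial luminescence reads.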

[7] = A CellTox Green Cytotoxicity Assay to monitor cytotoxicity in HEK293 cells - 0 hour (AID 1224869); further: nearly all actives have a fitted effect of over 50% in size
In short: (§3)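 Real-time, in one plate: 600 HEK293 cells/well with dead-cell DNA dye, pinned compound after 5 h, 37 C incubation over 40 h; viable cells give no appreciable fluorescence.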

[8] = A CellTox Green Cytotoxicity Assay to monitor cytotoxicity in HEK293 cells - 40 hour (AID 1224871); further: nearly all actives have a fitted effect of over 45% in size
In short: as §3

[9] = qHTS RealTime-Glo MT Cell Viability Assay in HepG2 cells - 8 hour (AID 1224873); further: nearly all actives have a fitted effect of over 55% in size
In short: (§4)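 Real-time viability: cells seeded at 600 per well together with NanoLuc and cell-permeant prosubstrate, compounds added after 5 h incubation. Luminescence tracked at 0, 8, 16, 24, 32 and 40 h of exposure.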

[10] = qHTS RealTime-Glo MT Cell Viability Assay in HEK293 cells - 40 hour (AID 1224874); conditions: RealTime-Glo luminescence; max response: hits give low values; further: nearly all actives have a fitted effect of over 50% in size; further: potency means the concentration at half of the fitted maximal effect
In short: (§5)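 Kinetic, non-lysing viability readout. Seed HEK293 (600/well) with reagent, incubate 5 h at 37 C/5% CO2, pin 23 nL compound in DMSO, incubate at 37 C, read luminescence at 0, 8, 16, 24, 32, 40 h.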

[11] = A CellTox Green Cytotoxicity Assay to monitor cytotoxicity in HEK293 cells - 24 hour (AID 1224875); further: nearly all actives have a fitted effect of over 45% in size; further: potency means the concentration at half of the fitted maximal effect
In short: as §3

[12] = A CellTox Green Cytotoxicity Assay to monitor cytotoxicity in HepG2 cells - 16 hour (AID 1224876); further: nearly all actives have a fitted effect of over 45% in size; further: potency means the concentration at half of the fitted maximal effect
In short: (§6)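 Cytotoxicity was tracked as dead-cell DNA fluorescence in HepG2 cells treated with test compounds at 37 C; each time-point value comes from one kinetic series spanning 0, 8, 16, 24, 32 and 40 h.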

[13] = qHTS RealTime-Glo MT Cell Viability Assay in HepG2 cells - 32 hour (AID 1224877); further: nearly all actives have a fitted effect of over 55% in size
In short: as §1

[14] = A CellTox Green Cytotoxicity Assay to monitor cytotoxicity in HepG2 cells - 24 hour (AID 1224878); further: nearly all actives have a fitted effect of over 45% in size; further: potency means the concentration at half of the fitted maximal effect
In short: as §6

[15] = A CellTox Green Cytotoxicity Assay to monitor cytotoxicity in HepG2 cells - 40 hour (AID 1224879); further: nearly all actives have a fitted effect of over 40% in size; further: potency means the concentration at half of the fitted maximal effect
In short: as §6

[16] = qHTS RealTime-Glo MT Cell Viability Assay in HEK293 cells - 0 hour (AID 1224880)
In short: as §5

[17] = qHTS RealTime-Glo MT Cell Viability Assay in HepG2 cells - 40 hour (AID 1224870); further: nearly all actives have a fitted effect of over 50% in size
In short: as §4

[18] = qHTS RealTime-Glo MT Cell Viability Assay in HEK293 cells - 16 hour (AID 1224872)
In short: as §2
On the % scale 0 is the no-effect control and ±100 the full control effect.

CCC1(c2ccccc2)C(=O)NC(=O)NC1=O
inactive: Potency [1] | Potency [2] | outcome [3] | Potency [4] | Potency [5] | Potency [6] | Potency [7] | Potency [8] | Potency [9] | max response [10] 17.3% | Potency [11] | Potency [12] | Potency [13] | Potency [14] | Potency [15] | outcome [16]

CCC1(c2ccccc2)C(=O)N=C(O)NC1=O (stereo not drawn)
inactive: Potency [1] | Potency [2] | outcome [3] | Potency [4] | Potency [5] | Potency [6] | Potency [7] | Potency [17] | Potency [8] | Potency [18] | max response [10] 9.07% | Potency [11] | Potency [12] | Potency [13] | Potency [14] | Potency [15] | outcome [16]

CCSC(=O)N(CC)C1CCCCC1
inactive: Potency [1] | Potency [2] | outcome [3] | Potency [4] | Potency [5] | Potency [6] | Potency [7] | Potency [18] | Potency [9] | max response [10] -0.642% | Potency [11] | Potency [12] | Potency [13] | Potency [14] | Potency [15] | outcome [16]

O=C(CCN1CC1)OCC(CO)(COC(=O)CCN1CC1)COC(=O)CCN1CC1
inactive: Potency [1] | Potency [2] | outcome [3] | Potency [4] | Potency [5] | Potency [6] | Potency [7] | Potency [17] | Potency [18] | max response [10] 0.103% | Potency [11] | Potency [12] | Potency [13] | Potency [14] | Potency [15] | outcome [16]

CC(C)[N+](=O)[O-]
inactive: Potency [1] | Potency [2] | outcome [3] | Potency [4] | Potency [5] | Potency [6] | Potency [7] | Potency [8] | Potency [9] | max response [10] 0.0306% | Potency [12] | Potency [13] | Potency [14] | Potency [15] | outcome [16]

ClC(Cl)Br
inactive: Potency [1] | Potency [2] | outcome [3] | Potency [4] | Potency [5] | Potency [6] | Potency [7] | Potency [17] | Potency [8] | Potency [18] | max response [10] 8.21% | Potency [11] | Potency [12] | Potency [13] | Potency [14] | Potency [15] | outcome [16]

C[N+](C)=CCl
inactive: Potency [1] | Potency [2] | outcome [3] | Potency [4] | Potency [5] | Potency [6] | Potency [7] | Potency [8] | Potency [18] | Potency [9] | max response [10] 17.5% | Potency [12] | Potency [13] | Potency [14] | Potency [15] | outcome [16]

CC1(C)CON(Cc2ccccc2Cl)C1=O
inactive: Potency [1] | Potency [2] | outcome [3] | Potency [4] | Potency [5] | Potency [6] | Potency [7] | Potency [17] | max response [10] -0.432% | Potency [12] | Potency [13] | Potency [14] | Potency [15] | outcome [16]

O=NN1CCCCC1
inactive: Potency [1] | Potency [2] | outcome [3] | Potency [4] | Potency [5] | Potency [6] | Potency [7] | Potency [8] | Potency [18] | Potency [9] | max response [10] 1.37% | Potency [12] | Potency [13] | Potency [14] | Potency [15] | outcome [16]

Cc1cccc(C#N)c1
inactive: Potency [1] | Potency [2] | outcome [3] | Potency [4] | Potency [5] | Potency [6] | Potency [7] | Potency [8] | Potency [18] | Potency [9] | max response [10] 6.99% | Potency [11] | Potency [12] | Potency [13] | Potency [14] | Potency [15] | outcome [16]

CCN(CC)C(C)C(=O)c1ccccc1 (stereo not drawn)
inactive: Potency [1] | Potency [2] | outcome [3] | Potency [4] | Potency [5] | Potency [6] | Potency [7] | Potency [17] | Potency [18] | max response [10] 2.31% | Potency [12] | Potency [13] | Potency [14] | Potency [15] | outcome [16]

COc1ncc(F)c2nc(S(=O)(=O)Nc3c(F)cccc3F)nn12
active: Potency [11] 12.4 µM
inactive: Potency [1] | Potency [2] | outcome [3] | Potency [4] | Potency [5] | Potency [6] | Potency [7] | Potency [17] | Potency [18] | Potency [9] | max response [10] 6.8% | Potency [12] | Potency [13] | Potency [14] | Potency [15] | outcome [16]

Fc1cc(Br)ccc1CBr
inactive: Potency [1] | Potency [2] | outcome [3] | Potency [4] | Potency [5] | Potency [6] | Potency [7] | Potency [8] | max response [10] -0.0441% | Potency [11] | Potency [12] | Potency [13] | Potency [14] | Potency [15] | outcome [16]

c1cc2c(c(N3CCNCC3)c1)OCCO2
inactive: Potency [1] | Potency [2] | outcome [3] | Potency [4] | Potency [5] | Potency [6] | Potency [7] | Potency [18] | Potency [9] | max response [10] -2.14% | Potency [11] | Potency [12] | Potency [13] | Potency [14] | Potency [15] | outcome [16]

CN(N=O)C(N)=O
inactive: Potency [1] | Potency [2] | outcome [3] | Potency [4] | Potency [5] | Potency [6] | Potency [7] | Potency [8] | Potency [18] | Potency [9] | max response [10] 10.1% | Potency [11] | Potency [12] | Potency [13] | Potency [14] | Potency [15] | outcome [16]

ClC(Cl)(Cl)C(Cl)(Cl)Cl
inactive: Potency [1] | Potency [2] | outcome [3] | Potency [4] | Potency [5] | Potency [6] | Potency [7] | Potency [17] | Potency [8] | Potency [18] | max response [10] 2.47% | Potency [11] | Potency [12] | Potency [13] | Potency [14] | Potency [15] | outcome [16]

CCCCc1ccc(O)cc1
inactive: Potency [1] | Potency [2] | outcome [3] | Potency [4] | Potency [5] | Potency [7] | Potency [17] | Potency [9] | Potency [11] | Potency [13] | outcome [16]
active: Potency [6] 19.5 µM | Potency [10] 15.5 µM | Potency [12] 21.8 µM | Potency [14] 21.8 µM | Potency [15] 21.8 µM
